Source: the supplement of paper PMC6555819

Each sequence was assayed on PPARa:RXRa (NR concentration 270 nM, RXRa partner concentration 90 nM) (assay: PBM binding z-score (relative to random genomic background probes); higher = stronger binding; sequences stand for … in GC…GCGATTGACAGCGTAGAATGAAGG).
Method in brief: (§1)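 Antibodies against each partner of ligand-free nuclear receptor dimers (one per run) detected binding on custom Agilent 4×180K protein-binding microarrays after 1 h incubation. The double-stranded probes had 34-nt variable regions carrying direct-repeat seeds, single-nucleotide variants, half-site ablations and random human genomic background sequences. Binding z-scores, from regression-normalized fluorescence, use the random background probes as reference.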

Row | Sequence | PBM binding z-score
1 | ATCTCTAGGTAAAGGTAGTTCAGTGAATGCAAAT | 1.08
2 | ACTTTTAGTTGAGACGAGGGCAACCGATAGGTTG | 0.546
3 | TGTTGTAGATCAGCAGGTTAAGAAAGCTGGCCAA | -0.205
4 | CACCCTAGGTCAGGGCCAGTATAGGAGGAACGTT | 2.24
5 | AGAATGAGGTTATTAAGATCTGGGAATTGCGGTC | 2.79
6 | CGTCCAAGGTCAGAGACGTCAGTGAATGCCGAGT | 3.7
7 | ATCTCTCGGTAACAAGTTCAGTGAAAGAGAGGAC | 0.533
8 | TCTATTAGTTGAAGGGCAACCAACGAGTCCGTTT | 0.554
9 | TCTATTAGTTGCAGGGCAACCGACGAGTCCGTTT | 0.736
10 | CAAACTGGGTCACGAAAGGTCAAAGTCGAATGAC | 6.6
11 | TTCCCAAGGTGAAAGGTCGTTGATGCACGCCTTG | 5.44
12 | CGTACAAGGTCATAGGAGGTCAGTGAAGACAGAT | 6.18
13 | CCTAGCAGGCCACTCTGGGTCACTCAAGGCTTGA | 2.33
14 | AGTCAAAGTTCATCTAGGTAACGTACGATATGCT | 5.05
15 | CAAACTAGGTCATGAAAGGTCAAAGTCGAATGAC | 6.78
16 | CGTCCAAGTTCAAGGTAACGTAACAGAAAGCAGC | 2.68
17 | CAAACTAGGTCGCAGAGGTCAAAGTCCGTGCGTA | 5.7
18 | CCTATTAGTTGACCATAAGGGCAACGGAAGCTCG | 0.552
19 | CAAACTAGGTCACGAAAGGACAAAGTCGAATGAC | 5.41
20 | CCTCTGAGGACAGAAGGTCAGAGCTGTCCGCTTT | 2.02

Row | Sequence | PBM binding z-score
21 | TCTACTAGTTGAAGGGCAACCGACGAGTCCGTTT | 0.726
22 | GCTAGCAGGCCATGTGGGTCACTCAATGACGGGC | 1.58
23 | ACTAGTAGGCCAAGTTTGGGTCACTCAAACAAAG | 2.34
24 | ATCTCTAGGTAACAAGTGCAGTGAAAGAGAGGAC | 0.43
25 | GCATATAGGTAATACAAGGTGAAAGTGCGATTGT | 2.26
26 | GATACAGGGACAGCTAGAGGCCAGAGTATGGAAA | -0.178
27 | AGAATGAGGTTACCCAAGATCAGGGAAACGCTTG | 3.05
28 | TCTCGGAGGACACGAAAGGTAAGAGCTCGACATC | 0.039
29 | TCTAGTAGATCAAGCAGGTTAAGAAAGCCTGAGT | 0.517
30 | GGAACGAGGGCTAAGTTGATAGCATCTGTCGACG | 0.746
31 | TTACCAAGGTGAAGGACGTTGATCCCTCTGTAGA | 1.21
32 | GCTTGTAGATCAAGGTTAAGGAAGACTAAGCTAA | 1.68
33 | ATCGAGAGGTCGAAGGTGAGTATACCCACCCGAA | 4.07
34 | TCTGCTAGGTCAACGATGGTCAGCTAATCTGCTA | 3.19
35 | CCTAGTTGCTCAAGGTCACACACGCTATAGGTAC | 3.98
36 | TAGCCTAGGTCATTGGGCCTGTATAGTACGCATC | 3.52
37 | TCTAGTTTGTCACGGAGGTCACACACGACGGGTA | 3.88
38 | GCATAGAGGTAATACAAGGTGAAAGTCCGATTGT | 1.51
39 | GCTACCAGGCCATTTGGGTCACTCAATGACGGGC | 1.57
40 | CCTAGCATGCCAATCTGGGTCACTCAAGGCTTGA | 3.3

What follows are sequences tested on PPARg:RXRa (NR concentration 180 nM, RXRa partner concentration 90 nM) in the same assay as above.
Method in brief: as §1

Row | Sequence | PBM binding z-score
41 | ATCTCTAGGTAAAGGTAGTTCAGTGAATGCAAAT | 0.966
42 | ACTTTTAGTTGAGACGAGGGCAACCGATAGGTTG | 0.448
43 | TGTTGTAGATCAGCAGGTTAAGAAAGCTGGCCAA | -0.588
44 | CACCCTAGGTCAGGGCCAGTATAGGAGGAACGTT | 1.36
45 | AGAATGAGGTTATTAAGATCTGGGAATTGCGGTC | 0.924
46 | CGTCCAAGGTCAGAGACGTCAGTGAATGCCGAGT | 1.97
47 | ATCTCTCGGTAACAAGTTCAGTGAAAGAGAGGAC | 0.157
48 | TCTATTAGTTGAAGGGCAACCAACGAGTCCGTTT | -0.00575
49 | TCTATTAGTTGCAGGGCAACCGACGAGTCCGTTT | -0.219
50 | CAAACTGGGTCACGAAAGGTCAAAGTCGAATGAC | 10.5
51 | TTCCCAAGGTGAAAGGTCGTTGATGCACGCCTTG | 7.9
52 | CGTACAAGGTCATAGGAGGTCAGTGAAGACAGAT | 6.47
53 | CCTAGCAGGCCACTCTGGGTCACTCAAGGCTTGA | 0.363
54 | AGTCAAAGTTCATCTAGGTAACGTACGATATGCT | 6.7
55 | CAAACTAGGTCATGAAAGGTCAAAGTCGAATGAC | 9.71
56 | CGTCCAAGTTCAAGGTAACGTAACAGAAAGCAGC | 1.17
57 | CAAACTAGGTCGCAGAGGTCAAAGTCCGTGCGTA | 7.46
58 | CCTATTAGTTGACCATAAGGGCAACGGAAGCTCG | 0.455
59 | CAAACTAGGTCACGAAAGGACAAAGTCGAATGAC | 9.21
60 | CCTCTGAGGACAGAAGGTCAGAGCTGTCCGCTTT | 0.0496

Row | Sequence | PBM binding z-score
61 | TCTACTAGTTGAAGGGCAACCGACGAGTCCGTTT | 0.214
62 | GCTAGCAGGCCATGTGGGTCACTCAATGACGGGC | 1.31
63 | ACTAGTAGGCCAAGTTTGGGTCACTCAAACAAAG | 2.17
64 | ATCTCTAGGTAACAAGTGCAGTGAAAGAGAGGAC | 1.07
65 | GCATATAGGTAATACAAGGTGAAAGTGCGATTGT | 1.96
66 | GATACAGGGACAGCTAGAGGCCAGAGTATGGAAA | 0.636
67 | AGAATGAGGTTACCCAAGATCAGGGAAACGCTTG | 2.29
68 | TCTCGGAGGACACGAAAGGTAAGAGCTCGACATC | 0.278
69 | TCTAGTAGATCAAGCAGGTTAAGAAAGCCTGAGT | -0.406
70 | GGAACGAGGGCTAAGTTGATAGCATCTGTCGACG | 1.37
71 | TTACCAAGGTGAAGGACGTTGATCCCTCTGTAGA | 0.633
72 | GCTTGTAGATCAAGGTTAAGGAAGACTAAGCTAA | 1.05
73 | ATCGAGAGGTCGAAGGTGAGTATACCCACCCGAA | 3.99
74 | TCTGCTAGGTCAACGATGGTCAGCTAATCTGCTA | 2.69
75 | CCTAGTTGCTCAAGGTCACACACGCTATAGGTAC | 2.13
76 | TAGCCTAGGTCATTGGGCCTGTATAGTACGCATC | 2.18
77 | TCTAGTTTGTCACGGAGGTCACACACGACGGGTA | 2.25
78 | GCATAGAGGTAATACAAGGTGAAAGTCCGATTGT | 0.691
79 | GCTACCAGGCCATTTGGGTCACTCAATGACGGGC | 0.923
80 | CCTAGCATGCCAATCTGGGTCACTCAAGGCTTGA | 2.23
